PubChem BioAssay AID720493 (The Scripps Research Institute Molecular Screening Center, 2013)
Some of the results follow.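 How the source made its calls: active means compounds that raise the fluorescence signal in this interference counterscreen, with EC50 at or below 10 µM; inactive means the rest.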

assay: EDANS-DABCYL fluorescence interference, concentration series, dose response, artefact control for kallikrein-7 zymogen activator project, biochemical, fluorescence intensity, triplicate (AID 720493); conditions: EDANS-DABCYL peptide fluorescence interference, no enzyme;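 further: intact quenched peptide substrate alone read at 355 nm excitation and 520 nm emission; signal is fluorescence gain from T0 to T4 after four hours at room temperature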

EC50, inactive:
O=C(Oc1c(-c2ccco2)oc2ccccc2c1=O)c1cccnc1 21.2 µM, O=c1c(-c2ccccc2)coc2c(CN3CCOCC3)c(O)ccc12 > 69.5 µM, COc1c(N2CCN(C(=S)Nc3ccccc3F)C(C)C2)c(F)cc2c(=O)c(C(=O)O)cn(C3CC3)c12 (stereo not drawn) > 69.5 µM, O=C(OC1CCOC1=O)c1ccc(-c2nc3ccccc3s2)s1 (stereo not drawn) > 69.5 µM, Cc1cccc(C)c1NC(=O)C(c1ccccc1)N1CC(=O)Nc2ccccc21 (stereo not drawn) > 69.5 µM, COC(=O)C1=NN(c2ccccc2)C2C(=O)N(c3ccccc3OC)C(=O)C12 (stereo not drawn) > 69.5 µM, CN(C(=O)c1cc2c(=O)n3ccccc3nc2s1)C1CCCCC1 > 69.5 µM, COc1cccc2sc3cc(NCC[C@@H]4CCCN4C)ccc3c(=O)c12 > 69.5 µM
